Compounds without any hit were thinned out: in the full panel of roughly 83,000, 20% have a hit.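 How to read the values: 0–100, growth inhibition (40 = 60% inhibited); 0, no net growth; -100 to 0, cell death (-40 = 40% of starting cells died; -100 = all dead).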 Values without a mark were called inactive. Rule for the calls: active = growth percent below 10; inactive = the rest.

This test relates to NCI-H322M lung. Put plainly: NCI-60 one-dose screen, 48 h (100 = growth as untreated, 0 = no growth, -100 = all killed). The note with it: 10 µM unless noted.
As to `C=C(C)[C@@H]1CC[C@]2(CNCCO)CC[C@]3(C)[C@H](CC[C@@H]4[C@@]5(C)CCC(N)[C@@](C)(CO)[C@@H]5CC[C@]43C)[C@@H]12` (some centres undefined), the growth was 47.5%.
`O=S(=O)(NCCNc1cc(-c2c(-c3cccc(O)c3)nc3sccn23)ccn1)c1ccc(Cl)cc1`: the growth is 86%.
Consider `CC(C)(C)Nc1c(-c2c3ccccc3cc3ccccc23)nc2ccccn12`, for which the growth was 71.2%.
With `CN(C)CCOC(=O)Nc1ccc(Cl)cc1`, the growth is 92.2%.
Take `CCOc1ccc(-c2nc3ccc(-c4nc5ccc(N6CCN(C)CC6)cc5[nH]4)cc3[nH]2)cc1OCC`: the growth is 42.1%.
Take `N[C@H]1CCC[C@@H]1NCCCCN1C(=O)c2cccc3cccc(c23)C1=O`: the growth was 54.9%.
Under `COc1ccc(/C=C(\C#N)n2nnc3cc(F)c(F)cc32)c(OC)c1OC` stands 76%; under `COc1cc2ccccc2cc1C(=O)NC(=S)Nc1ccc(-c2nc3ccccc3[nH]2)cc1`, 90.9%; under `Cc1ccc(/C=C(\C#N)n2nnc3cc(Cl)c(Cl)cc32)cc1`, 49.5%.
On to `CC(C)(O)c1cccc(F)c1`, for which the growth is 100%.
As to `O=C1Nc2ccc(Cl)cc2/C1=N/N=C/c1c[nH]c2ccccc12`, the growth was 75.5%.
The figure for `N#Cc1c(-c2ccccc2)nc(SCC2CO2)nc1N1CCOCC1` (centres undefined) is 65.8%.
The figure for `COc1cc2c(cc1OC)-c1ccc3cc4c(cc3c1N(CCCN(C)C)C2)OCO4` is 51.3%; for `C=C1C(=O)O[C@H]2[C@H]1CC/C(Cn1cc(CNCCc3c[nH]c4ccc(Cl)cc34)nn1)=C\CC[C@@]1(C)O[C@@H]21` it is 85.7%.
